The panel holds about 83,000 compounds, 20% with a hit somewhere; the sample as a whole holds those more often.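 Cells were grown in 96-well plates and exposed to the test compound at a single concentration for 48 hours; results are reported as percent growth, with values below 10 considered active.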 A number with no mark means an inactive call. Active and inactive are the calls of the source.
test system: UACC-257 melanoma; assay: NCI-60 one-dose screen, 48 h (100 = growth as untreated, 0 = no growth, -100 = all killed); conditions: 10 µM unless noted

Row | SMILES | growth
1 | C=CCn1c(SCC(=O)Nc2ccc(C(=O)/C=C/c3ccc(OC)cc3)cc2)nnc1-c1ccccc1 | 104%
2 | COc1cc2ncnc(Nc3ccc(F)c(Cl)c3)c2cc1OCC(=O)N1CCN(c2ccc(F)cc2)CC1 | 114%
3 | Cc1ccc2nc(Cl)c(Cn3nnnc3SCc3ccccc3)cc2c1 | 105%
4 | CN1CCN(CCOc2ccc(-c3cnc4c(-c5ccc(C(F)(F)F)cc5)cnn4c3)cc2)CC1 | 8.47% (active)
5 | C/C(C=O)=C\c1ccc2c(c1)OCO2 | 109%
6 | Cc1ccc(O)c(NC(=O)c2ccc(CNc3ccnc(C(F)(F)F)c3)cc2)c1 | 71.3%
7 | O=C1/C(=C/c2ccc(C(F)(F)F)cc2)COc2ccc(O)c(O)c21 | 25.3%
8 | O=C(N/N=C/c1ccc(O)cc1O)c1ccc(Nc2ccnc(C(F)(F)F)c2)cc1 | 44.6%
9 | O=c1[nH]c(-c2ccc(Cl)cc2)cn1-c1ccc(-n2cc(-c3ccc(Cl)cc3)[nH]c2=O)cc1 | 101%
10 | CC1O[C@@H]2C[C@@](O)([C@H]1O)n1c3ccccc3c3c4c(c5c6ccccc6n2c5c31)C(=O)NC4=O (stereo not given in full) | 47.9%
11 | COC1=CC(c2ccc[nH]2)=N/C1=C\c1[nH]c(C)c(CC(=O)OCc2ccccc2)c1C | -25% (active)
12 | NC(=O)c1ccc(NC(=O)c2oc3ccccc3c2-c2cnn(-c3ccccc3)c2)cc1 | 47.3% [50 µM]
13 | CCOC(=O)N1CCN(S(=O)(=O)c2oc(-c3ccc(Cl)cc3)nc2C#N)CC1 | 84.1%
14 | Cc1nn(-c2ccccc2)c(N2CCCCC2)c1/C=N/NC(=O)Cn1c(=O)sc2ccccc21 | 95.2%
15 | CN(C)c1ccc(C(=NO)c2ccc(N(C)C)cc2)cc1 | 41.4%
16 | Clc1ccc(-c2nc(-c3c[nH]c4ncccc34)cs2)cc1 | 105% [100 µM]
17 | COc1ccc(C(c2cc(OC)c(OC)c(OC)c2)N2CCCC2)cc1 (stereo not given) | 74.6%
18 | COc1cccc(C(=O)OCC(O)C(=O)NC23CC4CC(CC(C4)C2)C3)c1 (stereo not given) | 89%
19 | C=CC(=O)N1CCN(c2ccc3cccc(NC(=O)c4cnc(C)cn4)c3n2)CC1 | 37.2%
20 | CCOC(=O)c1c(C)c2c(n1C)CSc1cc(S(=O)(=O)c3ccccc3)c(=O)[nH]c1-2 | 41.9% [100 µM]

Row | SMILES | growth
21 | CCCCCCCCNc1cc2c3c(c1)CCCN3CCC2 | -11.6% (active)
22 | COc1ccc(OC)c(-c2cn3nc(-c4c[nH]c5ccc(Br)cc45)sc3n2)c1 | 84.9%
23 | CS(=O)(=O)Nc1cc(-c2ccc3ncnc(Nc4ccc5c(cnn5Cc5cccnc5)c4)c3c2)cnc1Cl | 64.5%
24 | C=CCN=C(N)SCCCCCCSC(N)=NCC=C | 87.8%
25 | COc1cc(C2C3=C(COC3=O)N(CCO)c3cc4c(cc32)OCCO4)cc(OC)c1OC (stereo not given) | 42.5%
26 | COc1ccc2[nH]cc(-c3nc(-c4cn(C)c5ccncc45)cs3)c2c1 | 92.7%
27 | COc1cccc(NC(=O)c2cccc(C3CCc4c(cc(OC)c(OC)c4OC)O3)c2)c1 (stereo not given) | 78.1%
28 | Cn1c(O)c(C(/C=C/c2ccccc2)=Nc2ccccc2N)c(=O)n(C)c1=O | 106%
29 | CC1=C(C(=O)n2c3ccccc3c3ccccc32)C(c2cccc([N+](=O)[O-])c2)C(C(=O)n2c3ccccc3c3ccccc32)=C(C)N1 | 106%
30 | O=C(O)c1cn(C2CC2)c2cc(N3CCN(C(=O)N/N=C/c4ccccc4)CC3)c(F)cc2c1=O | 89.3%
31 | CC1(C)CCC(S(=O)(=O)c2ccc3c(c2)/C(=N\O)c2cc(S(=O)(=O)N4CCN(c5ccc(F)cc5O)CC4)ccc2-3)CC1 | -80.6% (active)
32 | Cc1ccc(C)n1/C=C/n1c(C)ccc1C | 119%
33 | CCOC(=O)C(=Cc1cccc(C#N)c1)C(=O)OCC | 69.6%
34 | COc1cc(-c2nc(NC(C)=O)sc2-c2ccnc(NCCNS(=O)(=O)c3ccccc3)n2)ccc1Cl | 47.1%
35 | CCN1CCN(CC(=O)Nc2nc3ccc(NCc4ccc(Br)cc4)cc3s2)CC1 | 17.7%
36 | C/C(=N\Nc1nc(C)cs1)c1cc2ccccc2o1 | 102%
37 | COc1ccccc1-n1c(-c2cc(O)ccc2C)cn2c3c(=O)[nH]c(=O)n(C)c3nc12 | 83.8%
38 | N#C/C(=C\c1ccc(Br)cc1)c1cc2ccccc2[nH]1 | 100%
39 | COc1ccc(C2=C/C(=C\c3ccc(Cl)cc3)C(=O)N2/N=C/c2ccc(Cl)cc2)cc1 | 88.7%
40 | CC(O)c1ncc(/C=C2\SC(=S)N(Cc3ccccc3)C2=O)s1 (stereo not given) | 96.2%

test system: M14 melanoma; assay: as above; conditions: 10 µM unless noted

Row | SMILES | growth
41 | C=CCn1c(SCC(=O)Nc2ccc(C(=O)/C=C/c3ccc(OC)cc3)cc2)nnc1-c1ccccc1 | 81.5%
42 | COc1cc2ncnc(Nc3ccc(F)c(Cl)c3)c2cc1OCC(=O)N1CCN(c2ccc(F)cc2)CC1 | 81.3%
43 | Cc1ccc2nc(Cl)c(Cn3nnnc3SCc3ccccc3)cc2c1 | 89.3%
44 | CN1CCN(CCOc2ccc(-c3cnc4c(-c5ccc(C(F)(F)F)cc5)cnn4c3)cc2)CC1 | -64.2% (active)
45 | C/C(C=O)=C\c1ccc2c(c1)OCO2 | 121%
46 | Cc1ccc(O)c(NC(=O)c2ccc(CNc3ccnc(C(F)(F)F)c3)cc2)c1 | 49.2%
47 | O=C1/C(=C/c2ccc(C(F)(F)F)cc2)COc2ccc(O)c(O)c21 | 42.3%
48 | O=C(N/N=C/c1ccc(O)cc1O)c1ccc(Nc2ccnc(C(F)(F)F)c2)cc1 | 36.1%
49 | O=c1[nH]c(-c2ccc(Cl)cc2)cn1-c1ccc(-n2cc(-c3ccc(Cl)cc3)[nH]c2=O)cc1 | 99.2%
50 | CC1O[C@@H]2C[C@@](O)([C@H]1O)n1c3ccccc3c3c4c(c5c6ccccc6n2c5c31)C(=O)NC4=O (stereo not given in full) | 25.7%
51 | COC1=CC(c2ccc[nH]2)=N/C1=C\c1[nH]c(C)c(CC(=O)OCc2ccccc2)c1C | -55.9% (active)
52 | NC(=O)c1ccc(NC(=O)c2oc3ccccc3c2-c2cnn(-c3ccccc3)c2)cc1 | -0.698% [50 µM] (active)
53 | CCOC(=O)N1CCN(S(=O)(=O)c2oc(-c3ccc(Cl)cc3)nc2C#N)CC1 | 75.4%
54 | Cc1nn(-c2ccccc2)c(N2CCCCC2)c1/C=N/NC(=O)Cn1c(=O)sc2ccccc21 | 72.2%
55 | CN(C)c1ccc(C(=NO)c2ccc(N(C)C)cc2)cc1 | 17.4%
56 | Clc1ccc(-c2nc(-c3c[nH]c4ncccc34)cs2)cc1 | 70.3% [100 µM]
57 | COc1ccc(C(c2cc(OC)c(OC)c(OC)c2)N2CCCC2)cc1 (stereo not given) | 60.1%
58 | COc1cccc(C(=O)OCC(O)C(=O)NC23CC4CC(CC(C4)C2)C3)c1 (stereo not given) | 99.1%
59 | C=CC(=O)N1CCN(c2ccc3cccc(NC(=O)c4cnc(C)cn4)c3n2)CC1 | 41.2%
60 | CCOC(=O)c1c(C)c2c(n1C)CSc1cc(S(=O)(=O)c3ccccc3)c(=O)[nH]c1-2 | 23.7% [100 µM]

Row | SMILES | growth
61 | CCCCCCCCNc1cc2c3c(c1)CCCN3CCC2 | 30.3%
62 | COc1ccc(OC)c(-c2cn3nc(-c4c[nH]c5ccc(Br)cc45)sc3n2)c1 | 12.7%
63 | CS(=O)(=O)Nc1cc(-c2ccc3ncnc(Nc4ccc5c(cnn5Cc5cccnc5)c4)c3c2)cnc1Cl | 41%
64 | C=CCN=C(N)SCCCCCCSC(N)=NCC=C | 92.4%
65 | COc1cc(C2C3=C(COC3=O)N(CCO)c3cc4c(cc32)OCCO4)cc(OC)c1OC (stereo not given) | -28.8% (active)
66 | COc1ccc2[nH]cc(-c3nc(-c4cn(C)c5ccncc45)cs3)c2c1 | -88.7% (active)
67 | COc1cccc(NC(=O)c2cccc(C3CCc4c(cc(OC)c(OC)c4OC)O3)c2)c1 (stereo not given) | 56.9%
68 | Cn1c(O)c(C(/C=C/c2ccccc2)=Nc2ccccc2N)c(=O)n(C)c1=O | 104%
69 | CC1=C(C(=O)n2c3ccccc3c3ccccc32)C(c2cccc([N+](=O)[O-])c2)C(C(=O)n2c3ccccc3c3ccccc32)=C(C)N1 | 100%
70 | O=C(O)c1cn(C2CC2)c2cc(N3CCN(C(=O)N/N=C/c4ccccc4)CC3)c(F)cc2c1=O | 108%
71 | CC1(C)CCC(S(=O)(=O)c2ccc3c(c2)/C(=N\O)c2cc(S(=O)(=O)N4CCN(c5ccc(F)cc5O)CC4)ccc2-3)CC1 | -81.9% (active)
72 | Cc1ccc(C)n1/C=C/n1c(C)ccc1C | 110%
73 | CCOC(=O)C(=Cc1cccc(C#N)c1)C(=O)OCC | 62.3%
74 | COc1cc(-c2nc(NC(C)=O)sc2-c2ccnc(NCCNS(=O)(=O)c3ccccc3)n2)ccc1Cl | -20.4% (active)
75 | CCN1CCN(CC(=O)Nc2nc3ccc(NCc4ccc(Br)cc4)cc3s2)CC1 | -56.2% (active)
76 | C/C(=N\Nc1nc(C)cs1)c1cc2ccccc2o1 | 95.4%
77 | COc1ccccc1-n1c(-c2cc(O)ccc2C)cn2c3c(=O)[nH]c(=O)n(C)c3nc12 | 92.2%
78 | N#C/C(=C\c1ccc(Br)cc1)c1cc2ccccc2[nH]1 | 101%
79 | COc1ccc(C2=C/C(=C\c3ccc(Cl)cc3)C(=O)N2/N=C/c2ccc(Cl)cc2)cc1 | 100%
80 | CC(O)c1ncc(/C=C2\SC(=S)N(Cc3ccccc3)C2=O)s1 (stereo not given) | 93.8%

— PubChem BioAssay (NCI)
